The target of assay [1] is Tyrosine-protein kinase SYK (Homo sapiens) (UniProt P43405). Conditions: at 10 µM.
Assay [2] deals with T1, Mitogen-activated protein kinase kinase kinase 7 (Homo sapiens) (UniProt O43318).
T1 sequence (whole entry): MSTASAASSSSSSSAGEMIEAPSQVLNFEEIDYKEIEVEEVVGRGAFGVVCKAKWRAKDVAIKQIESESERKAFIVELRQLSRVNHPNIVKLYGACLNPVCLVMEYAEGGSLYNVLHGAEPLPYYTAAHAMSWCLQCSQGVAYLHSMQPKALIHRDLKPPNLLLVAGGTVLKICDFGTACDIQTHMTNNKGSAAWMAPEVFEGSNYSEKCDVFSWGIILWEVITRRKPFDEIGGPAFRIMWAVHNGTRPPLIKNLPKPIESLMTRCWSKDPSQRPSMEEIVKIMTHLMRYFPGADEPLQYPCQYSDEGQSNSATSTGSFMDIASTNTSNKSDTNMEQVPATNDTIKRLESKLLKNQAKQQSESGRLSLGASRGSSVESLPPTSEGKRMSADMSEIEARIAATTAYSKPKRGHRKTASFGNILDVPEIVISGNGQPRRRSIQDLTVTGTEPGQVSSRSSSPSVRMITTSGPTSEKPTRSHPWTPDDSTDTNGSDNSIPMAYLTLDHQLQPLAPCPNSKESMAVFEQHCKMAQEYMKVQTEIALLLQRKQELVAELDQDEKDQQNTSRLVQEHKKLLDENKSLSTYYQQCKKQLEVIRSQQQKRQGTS
Conditions: at 1 µM.

Assay [3] has as its target T1, Mitogen-activated protein kinase kinase kinase 7 (Homo sapiens). The note with it: at 10 µM.
Assay [4] addresses T2, Serine/threonine-protein kinase TAO1 (Homo sapiens) (UniProt Q7L7X3).
T2 sequence (whole entry): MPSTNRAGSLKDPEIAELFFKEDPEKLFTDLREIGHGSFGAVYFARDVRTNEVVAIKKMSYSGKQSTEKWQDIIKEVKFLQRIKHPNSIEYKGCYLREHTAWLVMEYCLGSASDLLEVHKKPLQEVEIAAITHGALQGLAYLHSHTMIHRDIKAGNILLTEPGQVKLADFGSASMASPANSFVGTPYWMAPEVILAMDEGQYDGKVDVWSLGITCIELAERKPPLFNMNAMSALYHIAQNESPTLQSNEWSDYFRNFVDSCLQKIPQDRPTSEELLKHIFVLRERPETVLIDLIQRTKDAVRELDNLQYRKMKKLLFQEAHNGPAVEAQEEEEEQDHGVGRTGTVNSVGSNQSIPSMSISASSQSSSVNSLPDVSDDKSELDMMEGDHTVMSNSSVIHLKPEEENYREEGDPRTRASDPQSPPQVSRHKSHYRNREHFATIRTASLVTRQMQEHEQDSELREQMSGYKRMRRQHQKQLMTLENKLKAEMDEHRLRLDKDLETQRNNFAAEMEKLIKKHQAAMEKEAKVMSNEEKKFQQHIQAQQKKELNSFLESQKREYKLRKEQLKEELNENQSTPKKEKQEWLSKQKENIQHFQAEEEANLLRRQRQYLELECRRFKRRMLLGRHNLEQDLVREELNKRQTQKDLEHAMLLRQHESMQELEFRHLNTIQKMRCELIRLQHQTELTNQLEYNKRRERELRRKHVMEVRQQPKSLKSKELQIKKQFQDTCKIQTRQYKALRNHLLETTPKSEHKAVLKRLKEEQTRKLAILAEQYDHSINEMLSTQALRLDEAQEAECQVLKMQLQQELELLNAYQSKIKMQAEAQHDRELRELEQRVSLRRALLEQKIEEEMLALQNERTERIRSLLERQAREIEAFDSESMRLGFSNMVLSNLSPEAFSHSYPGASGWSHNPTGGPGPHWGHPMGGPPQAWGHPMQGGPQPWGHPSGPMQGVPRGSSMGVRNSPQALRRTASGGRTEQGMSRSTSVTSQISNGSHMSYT
The note with it: at 1 µM.

Assay [5] addresses T2, Serine/threonine-protein kinase TAO1 (Homo sapiens). The note with it: at 10 µM.
Assay [6] concerns the target T3, Serine/threonine-protein kinase TAO2 (Homo sapiens) (UniProt Q9UL54).
T3 sequence (whole entry): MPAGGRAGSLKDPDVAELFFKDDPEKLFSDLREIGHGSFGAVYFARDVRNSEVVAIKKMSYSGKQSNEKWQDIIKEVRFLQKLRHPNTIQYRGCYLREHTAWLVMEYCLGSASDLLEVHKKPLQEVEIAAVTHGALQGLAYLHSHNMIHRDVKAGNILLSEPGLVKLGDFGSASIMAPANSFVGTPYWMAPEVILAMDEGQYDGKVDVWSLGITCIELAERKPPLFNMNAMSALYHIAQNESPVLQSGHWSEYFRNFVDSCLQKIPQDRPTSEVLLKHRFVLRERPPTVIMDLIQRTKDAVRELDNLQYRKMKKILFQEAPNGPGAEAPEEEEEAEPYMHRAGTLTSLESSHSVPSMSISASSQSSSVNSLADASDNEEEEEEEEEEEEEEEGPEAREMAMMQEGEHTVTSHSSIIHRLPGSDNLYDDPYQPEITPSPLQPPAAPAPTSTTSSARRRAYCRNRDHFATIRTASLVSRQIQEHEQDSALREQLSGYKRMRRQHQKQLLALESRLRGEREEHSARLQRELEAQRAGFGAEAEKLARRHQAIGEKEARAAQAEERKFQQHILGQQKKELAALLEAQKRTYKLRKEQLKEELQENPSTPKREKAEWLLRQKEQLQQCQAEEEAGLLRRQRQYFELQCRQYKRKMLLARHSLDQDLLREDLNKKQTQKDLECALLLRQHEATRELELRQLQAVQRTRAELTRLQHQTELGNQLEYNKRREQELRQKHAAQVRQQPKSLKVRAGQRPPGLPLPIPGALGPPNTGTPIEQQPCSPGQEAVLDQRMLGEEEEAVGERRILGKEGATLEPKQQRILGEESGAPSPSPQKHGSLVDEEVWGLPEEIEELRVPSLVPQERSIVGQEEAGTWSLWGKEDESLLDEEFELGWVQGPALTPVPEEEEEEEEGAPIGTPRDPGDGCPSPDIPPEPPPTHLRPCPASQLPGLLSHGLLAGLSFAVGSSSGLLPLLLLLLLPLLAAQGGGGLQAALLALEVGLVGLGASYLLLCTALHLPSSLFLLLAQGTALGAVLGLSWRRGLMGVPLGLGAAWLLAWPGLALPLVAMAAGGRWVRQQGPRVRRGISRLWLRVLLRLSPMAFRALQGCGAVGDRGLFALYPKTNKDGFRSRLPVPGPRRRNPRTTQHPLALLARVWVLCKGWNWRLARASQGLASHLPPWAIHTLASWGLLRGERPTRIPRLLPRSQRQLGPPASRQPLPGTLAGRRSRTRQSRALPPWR
Conditions: at 1 µM.

For assay [7], the target named is T3, Serine/threonine-protein kinase TAO2 (Homo sapiens). The note with it: at 10 µM.
For assay [8], the target named is T4, Serine/threonine-protein kinase TAO3 (Homo sapiens) (UniProt Q9H2K8).
T4 sequence (whole entry): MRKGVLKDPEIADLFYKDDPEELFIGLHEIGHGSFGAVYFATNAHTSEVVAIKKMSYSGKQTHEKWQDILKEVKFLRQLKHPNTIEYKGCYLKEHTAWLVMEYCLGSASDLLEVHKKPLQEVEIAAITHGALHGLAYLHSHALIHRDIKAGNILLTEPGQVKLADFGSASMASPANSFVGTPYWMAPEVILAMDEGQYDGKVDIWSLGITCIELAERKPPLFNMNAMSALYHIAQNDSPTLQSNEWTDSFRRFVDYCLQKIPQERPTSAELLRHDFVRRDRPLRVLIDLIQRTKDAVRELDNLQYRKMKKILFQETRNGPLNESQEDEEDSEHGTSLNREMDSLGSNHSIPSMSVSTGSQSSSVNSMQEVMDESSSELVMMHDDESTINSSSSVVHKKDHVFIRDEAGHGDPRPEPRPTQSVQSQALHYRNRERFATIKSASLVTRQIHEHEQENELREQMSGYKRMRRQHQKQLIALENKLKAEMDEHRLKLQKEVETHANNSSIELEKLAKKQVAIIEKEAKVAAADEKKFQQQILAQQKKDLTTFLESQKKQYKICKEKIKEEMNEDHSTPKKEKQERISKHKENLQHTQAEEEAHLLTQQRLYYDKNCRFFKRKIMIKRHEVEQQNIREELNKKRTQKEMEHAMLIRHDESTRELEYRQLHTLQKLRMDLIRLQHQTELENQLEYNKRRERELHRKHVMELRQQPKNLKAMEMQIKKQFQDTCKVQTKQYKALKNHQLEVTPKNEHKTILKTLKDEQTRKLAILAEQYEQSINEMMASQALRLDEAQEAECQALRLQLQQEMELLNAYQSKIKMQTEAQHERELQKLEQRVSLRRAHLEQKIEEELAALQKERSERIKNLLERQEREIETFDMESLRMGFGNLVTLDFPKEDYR
Conditions: at 1 µM.

For assay [9], the target named is T4, Serine/threonine-protein kinase TAO3 (Homo sapiens). The note with it: at 10 µM.
Assay [10] addresses T5, Serine/threonine-protein kinase TBK1 (Homo sapiens) (UniProt Q9UHD2).
T5 sequence (whole entry): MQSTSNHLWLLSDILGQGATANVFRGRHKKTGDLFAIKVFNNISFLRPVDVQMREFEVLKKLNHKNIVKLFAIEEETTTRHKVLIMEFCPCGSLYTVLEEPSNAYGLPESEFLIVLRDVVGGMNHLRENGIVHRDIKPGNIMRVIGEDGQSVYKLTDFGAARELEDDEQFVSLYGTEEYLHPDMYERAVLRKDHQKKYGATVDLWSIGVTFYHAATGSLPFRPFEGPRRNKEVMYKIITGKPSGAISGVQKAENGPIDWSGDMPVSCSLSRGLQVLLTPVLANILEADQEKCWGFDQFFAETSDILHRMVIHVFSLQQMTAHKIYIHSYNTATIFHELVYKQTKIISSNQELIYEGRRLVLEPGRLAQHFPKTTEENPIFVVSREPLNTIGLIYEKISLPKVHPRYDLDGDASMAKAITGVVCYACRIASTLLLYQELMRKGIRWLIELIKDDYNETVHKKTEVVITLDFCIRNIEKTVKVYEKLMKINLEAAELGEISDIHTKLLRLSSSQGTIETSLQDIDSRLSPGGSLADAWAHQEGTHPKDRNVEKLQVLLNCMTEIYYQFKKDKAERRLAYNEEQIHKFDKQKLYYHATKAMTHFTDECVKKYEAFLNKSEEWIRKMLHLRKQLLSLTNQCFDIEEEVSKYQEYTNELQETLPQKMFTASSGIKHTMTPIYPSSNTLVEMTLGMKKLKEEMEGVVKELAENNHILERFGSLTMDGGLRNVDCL
The note with it: at 1 µM.

Regarding `Cc1ccc(NC2=CC(=O)c3sc(C)nc3C2=O)cc1`, the residual activity in assay [1] was determined as 113%; in assay [2], 86%; in assay [3], 89%; in [4] it was 91%; in [5], 77%; in assay [6] it was 95%. Also, the residual activity in assay [7] amounted to 88%; in assay [8], 94%; in assay [9], 93%; in [10], 77%.

(Values after ChEMBL document CHEMBL2218924, “A broad activity screen in support of a chemogenomic map for kinase signalling research and drug discovery” (Biochem J, 2013).)
